Source: PubChem BioAssay AID1850 (Southern Research Specialized Biocontainment Screening …, 2009)
Out of some 310,000 compounds screened, about 1,000 (0.32%) were called active. Only a sample is shown. Measured potencies and affinities stand elsewhere. Unmarked numbers belong to inactive results. The rule behind the calls is not given here.

Experiment: PhoP regulon inhibitors, Salmonella typhi PhoP promoter GFP reporter, confirmatory (AID 1850);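 note: 0% = induced wells with vehicle and 100% = uninduced wells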
Conditions: fluorescence, 4 h, at 50 µM, stronger effect = higher value

Going from `O=C(c1cc(S(=O)(=O)N2CCOCC2)c(Cl)cc1Cl)N1CCCCC1` to `COc1ccc(CC(=O)Oc2ccc(C(C)C)cc2)cc1S(=O)(=O)N1CCOCC1`, the inhibition rises from -2.41% to 5.73%.

Going from `OC(COc1ccccc1)CN(Cc1ccccc1)CC(O)COc1ccccc1` (stereo unspecified) to `O=C(O)c1ccc2c(c1)N(Cc1ccccc1)C(=O)c1ccccc1S2=O` (stereo unspecified), the inhibition falls from -0.87% to -5.21%.

Going from `CCOc1ccc(-c2cc(C)[n+](CCN3CCOCC3)c(-c3ccc(OCC)cc3)c2)cc1` to `CCOc1ccc(-c2cc(C)[n+](CCO)c(-c3ccc(OCC)cc3)c2)cc1`, the inhibition falls from 8.34% to -1.61%.

Compared with `COC(=O)COc1ccc(C(=O)Cn2c(NCCCO)nc3ccccc32)cc1`, `COc1ccc(OCC(=O)Nc2c3c(nn2-c2ccccc2)CS(=O)(=O)C3)cc1` is lower in inhibition: 4.11% for the first, -4.09% for the second.

Compared with `Cc1ccc(C(=O)CCS(=O)(=O)c2ccc(Cl)cc2)cc1`, `Cc1ccc(C(=O)CCS(=O)(=O)c2ccc(Br)cc2)cc1` is lower in inhibition: 2.23% for the first, -6.22% for the second.

First: Cc1ccc(S(=O)(=O)NN2C(=O)c3ccccc3NC2c2ccco2)cc1 (stereo unspecified)
Second: COc1ccc(CNC(=O)CN2C(=O)c3ccccc3C2=O)cc1
The inhibition of the first is higher: -0.11% for the first, -5.61% for the second.

First: COc1ccc(CSc2nnnn2Cc2ccccc2)cc1OC
Second: COc1ccc(CSCC(=O)Nc2ccccc2SC)cc1
The inhibition of the first is lower: -8.33% for the first, 8.6% for the second.

First: COC(=O)C1=CO[C@@H](OC2OC(CO)C(O)C(O)C2O)[C@@H]2C(CO)=CC[C@H]12 (stereo partly specified)
Second: CO/N=C(\C(=O)N[C@@H]1C(=O)N2C(C(=O)O)=C(COC(N)=O)CS[C@H]12)c1ccco1
The inhibition of the first is lower: -13% for the first, -2.22% for the second.

Going from `CN(C)C(=O)C12CCC(C)(C(=O)C1Br)C2(C)C` (stereo unspecified) to `CCOC(=O)c1ncn2c1C(=O)OC2(C)C`, the inhibition falls from 7.02% to 6.54%.

First: NC1=NC[C@H](Cc2ccccc2)N1CCc1cc(C(F)(F)F)cc(C(F)(F)F)c1
Second: CCCC[C@@H]1CN=C(N)N1CCc1cc(C(F)(F)F)cc(C(F)(F)F)c1
The inhibition of the first is lower: -32.4% for the first, 11.5% for the second.

First: NC1=NC[C@H](c2ccccc2)N1CCc1cccc(F)c1
Second: Cc1ccccc1C(=O)Nc1ccnn1C1CCN(CCCc2ccccc2)CC1
The inhibition of the first is higher: 12.6% for the first, -1.21% for the second.

Compared with `FC(F)(F)c1cc(CCN2C(=S)NC[C@@H]2CC2CCCCC2)cc(C(F)(F)F)c1`, `COc1ccccc1CN1CC(C(=O)NC2CCCCC2)CC1=O` (stereo unspecified) is higher in inhibition: -1.84% for the first, 1.61% for the second.

First: Cc1ccc(S(=O)(=O)N2CCCN(S(=O)(=O)c3ccc(C(F)(F)F)cc3)CC2)cc1
Second: Cc1ccc(/C(O)=C/c2nc3ccccc3oc2=O)cc1
The inhibition of the first is lower: -17.3% for the first, -11.1% for the second.

Going from `Cc1cc(=O)[nH]c(N/N=C/c2ccccn2)n1` to `Cc1nnc(N/N=C/c2c[nH]c3ccccc23)[nH]c1=O`, the inhibition falls from 18.1% to -1.2%.

First: Clc1cnc(N/N=C/c2ccncc2)c(Cl)c1
Second: O=c1oc2ccc(Cl)cc2nc1/C=C(\O)c1ccco1
The inhibition of the first is higher: 1.77% for the first, -30.4% for the second.

Compared with `CN(C)C(=O)c1sccc1Oc1ccc(F)cc1[N+](=O)[O-]`, `COC(=O)c1sccc1Oc1ccc(F)cc1[N+](=O)[O-]` is lower in inhibition: 7.3% for the first, 4.41% for the second.

First: COc1cc2ncnc(NCCCN3CCOCC3)c2cc1OC
Second: COc1ccc(C(=O)OC2CCN(C)CC2)cc1
The inhibition of the first is lower: -4.12% for the first, 3.95% for the second.

Going from `CN1CCC(OC(=O)c2cccc(Cl)c2)CC1` to `CN1CCC(OC(=O)c2ccccc2)CC1`, the inhibition rises from 4.43% to 8.65%.

Compared with `CN1CCC(OC(=O)c2ccccc2Cl)CC1`, `CC(=O)c1ccccc1OCCn1nc(C(=O)O)c2ccccc2c1=O` is higher in inhibition: -6.15% for the first, 1.39% for the second.

First: CCOc1ccccc1OCc1nn2c(-c3ccc(C)cc3)nnc2s1
Second: Cc1ccc(-c2nn(C)c(=O)c3ccccc23)cc1S(=O)(=O)NCCO
The inhibition of the first is higher: 3% for the first, -2.47% for the second.

Going from `C#CCOCCOCCOCCNc1nc(N2CCN(C(=O)CCCCCCCCCCNC(=O)[C@H]([C@@H](C)CC)n3cc(CCCCCN)nn3)CC2)nc(N2CCN(C(=O)CCCCCCCCCCNC(=O)[C@H](CO)n3cc(CCCCCN)nn3)CC2)n1` to `C#CCOCCOCCOCCNc1nc(N2CCOCC2)nc(N2CCN(C(=O)CCCCCCCCCCNC(=O)[C@H](CO)n3cc(CCCCCN)nn3)CC2)n1`, the inhibition falls from 9.35% to -10.9%.

Compared with `C#CCOCCOCCOCCNc1nc(N2CCOCC2)nc(N2CCN(C(=O)CCCCCCCCCCNC(=O)[C@H]([C@@H](C)CC)n3cc(CCCCN=C(N)N)nn3)CC2)n1`, `C#CCOCCOCCOCCNc1nc(N2CCN(C(=O)[C@H]([C@@H](C)CC)n3cc(CCCCN)nn3)CC2)nc(N2CCN(C(=O)[C@H]([C@@H](C)CC)n3cc(CCCN=C(N)N)nn3)CC2)n1` is lower in inhibition: 5.04% for the first, -1.05% for the second.

Going from `O=C(COC(=O)/C=C/c1ccc([N+](=O)[O-])cc1)NCc1ccccc1` to `O=C(CCS(=O)(=O)Cc1ccc(Cl)cc1)NCCc1ccccc1`, the inhibition rises from -8.81% to -1.47%.

Compared with `CCCCCCC(C)n1cc(C(C)=O)c(=O)n(C)c1=O` (stereo unspecified), `CN(C)CCNC(=O)CCCNC(=O)Cn1cnc2sc3c(c2c1=O)CCCC3` is higher in inhibition: -9.33% for the first, 12.2% for the second.

First: COCC1=C(C(=O)OC(C)OC(=O)OC(C)C)N2C(=O)[C@@H](NC(=O)/C(=N\OC)c3csc(N)n3)[C@H]2SC1 (stereo partly specified)
Second: CC1=C(C(=O)OC(C)C)C(c2ccc(C)o2)C(C(=O)OC(C)C)=C(C)N1
The inhibition of the first is higher: 15.8% for the first, 6.14% for the second.

Compared with `CCCC/C=C1\CCc2c([nH]c3ccccc23)C1=O`, `CC1=NCCc2c1[nH]c1ccccc21` is lower in inhibition: 8.47% for the first, 5.56% for the second.

Compared with `CC(C)C/C(O)=C/c1nc2cc(Cl)ccc2oc1=O`, `Cc1ccc2oc(=O)c(/C=C(\O)C(C)(C)C)nc2c1` is higher in inhibition: -18.3% for the first, -12.4% for the second.

First: CC(C)(C)/C(O)=C/c1nc2ccccc2oc1=O
Second: Cc1ccc(/C(O)=C/c2nc3cc(C)ccc3oc2=O)cc1
The inhibition of the first is higher: -3.78% for the first, -48.6% for the second.
